Assay [1] deals with Cellular tumor antigen p53 (Homo sapiens) (UniProt P04637). The assay is described as follows: Primary qHTS for small molecule compounds that upregulate eGFP-tagged delta133p53alpha (in N-terminal) cells. (AID 2060322). Further: nearly all actives have a fitted effect of over 75% in size. Further: potency means the concentration at half of the fitted maximal effect.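 On activation: cells pre-induced with doxycycline then dosed without doxycycline; series mostly up to about 56 µM; 0% = DMSO vehicle and 100% = reference activator.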 The conditions noted are these: NCI-H358 eGFP-delta133p53alpha fluorescence, 24 h; activation: stronger effect = higher value. A digest of the protocol: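 NCI-H358 cells pre-induced 24 h with 10 ng/ml doxycycline for eGFP-delta133p53alpha, plated dox-free and exposed 24 h at 37C to titrated compounds. Fixed, Hoechst-stained; gated GFP peak intensity by laser scanning cytometry, normalized to DMSO (0%) and 57.5 uM 5-azacytidine (100%).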
In general terms: Quantitative high-throughput screening tests each substance at several concentrations.

In assay [2] the target is Aldehyde dehydrogenase, mitochondrial (Homo sapiens) (UniProt P05091). As to the kind of experiment: qHTS for Inhibitors of the Aldehyde Dehydrogenase Family (ALDH2) Primary screen (AID 2061308).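 Further: plate controls were vehicle for no effect and reference inhibitor for full effect; nearly all actives have a fitted effect of over 55% in size.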
Assay [3] concerns the target Retinaldehyde dehydrogenase 3 (Homo sapiens) (UniProt P47895). The assay is described as follows: qHTS for Inhibitors of the Aldehyde Dehydrogenase Family (ALDH1A3) Primary screen (AID 2061315). Further: potency means the concentration at half of the fitted maximal effect.

Results filed as inconclusive are left out. Values without a mark were called inactive. Calls of active or inactive are those of the source. The call rests on the fitted dose curve; in most records, active means well fitted curve in the direction sought with a large enough effect; inconclusive means small, poorly fitted or top-dose-only effect, or another doubt; inactive means no such curve, though single readings can be large; an effect the other way counts as inactive or inconclusive. Numbered stars: 1 amine (or outer) side, 2 acyl side, 3 side chain; on linkers, the order of the positions; unused ones are H or OH. Square brackets hold non-standard residues; d marks the D form. Peptide text beside a SMILES is read from it. X10 = O=C(C(CC(O)CO)O[*:1])[*:2]; NMeV = CN[CH](C(=O)O)C(C)C; NMeA = CN[CH](C)C(=O)O; βAla = NCCC(=O)O

Cellular tumor antigen p53 (Homo sapiens), sequence (P04637 whole entry, looked up): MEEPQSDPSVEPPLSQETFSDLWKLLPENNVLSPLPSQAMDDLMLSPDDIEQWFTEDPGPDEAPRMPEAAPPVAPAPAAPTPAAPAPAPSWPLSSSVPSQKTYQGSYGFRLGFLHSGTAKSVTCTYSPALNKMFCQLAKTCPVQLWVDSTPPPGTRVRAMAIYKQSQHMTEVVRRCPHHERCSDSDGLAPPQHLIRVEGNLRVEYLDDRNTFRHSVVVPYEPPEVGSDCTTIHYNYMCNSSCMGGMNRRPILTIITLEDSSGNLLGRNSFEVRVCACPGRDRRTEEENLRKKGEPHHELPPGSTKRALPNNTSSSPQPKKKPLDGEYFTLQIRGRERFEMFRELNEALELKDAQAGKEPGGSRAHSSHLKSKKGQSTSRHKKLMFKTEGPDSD

For the molecule `CCC(C)C(=O)O[C@H]1CCC=C2C=C[C@H](C)[C@H](CC[C@@H](O)C[C@@H](O)CC(=O)O)[C@H]21` (stereo not given in full), the activation in assay [1] is -32.8%. Also, the Potency result in assay [2] and in assay [3] was “inactive” throughout.

For the molecule `CC1(O)CCCC2(C)C1CCC13CC(CO)C(CCC12)C3` (stereo not given), the activation in assay [1] was 0%. In addition, the Potency entry in assay [2] and in assay [3] was “inactive” each time.

On to `C=C1CCC2C(C)(C(=O)O)CCCC2(C)C1CCC1=CCOC1=O` (stereo not given), for which the activation in assay [1] was 31.2%. The Potency result in assay [2] and in assay [3] was “inactive” in each case.

Consider `C/C1=C\CCC(C)CCO[C@@H]2O[C@H](CO[C@@H]3OC[C@H](O)[C@H](O)[C@H]3OC1=O)[C@@H](O)[C@H](O)[C@H]2O` (stereo not given in full), for which the activation in assay [1] is -24.1%. In addition, the Potency result in assay [2] and in assay [3] was “inactive” each time.

On to `C=C1[C@@H]2CC[C@@]3(C)[C@H](c4ccoc4)OC(=O)C[C@]13O[C@H]1CC(=O)C(C)(C)[C@H](CC(=O)OC)[C@]12C`, for which the activation in assay [1] was -26.7%. Further, the Potency result in assay [2] and in assay [3] was “inactive” each time.

As for `C=CCc1ccc(O[C@@H]2O[C@H](CO[C@@H]3O[C@H](CO)[C@@H](O)[C@H](O)[C@H]3O)[C@@H](O)[C@H](O)[C@H]2O)c(O)c1`, the activation in assay [1] was -5.34%. Moreover, the Potency entry in assay [2] and in assay [3] was “inactive” each time.

Consider `C=C(CO[C@@H]1O[C@H](CO[C@@H]2OC[C@](O)(CO)[C@H]2O)[C@@H](O)[C@H](O)[C@H]1O)C1Cc2cc(C(C)=O)ccc2O1` (stereo not given in full), for which the activation in assay [1] was -12.2%. Also, the Potency result in assay [2] and in assay [3] was “inactive” each time.

Take `C/C1=C\CC[C@]2(C)O[C@@H]2[C@H](O)[C@H](C(C)C)[C@H](OC(=O)/C=C/c2ccccc2)C1`: the activation in assay [1] was 6.25%. Also, the Potency entry in assay [2] and in assay [3] was “inactive” in each case.

As for `CO[C@H]1C=C2C(CC[C@H](O[C@@H]3O[C@H](CO)[C@@H](O)[C@@H](O)[C@H]3O)C2(C)C)[C@]2(C)CC[C@]3(C)C([C@H](C)C(O)C(C=C(C)C)O[C@@H]4O[C@H](CO)[C@@H](O)[C@@H](O)[C@H]4O)CC[C@@]3(C)C12` (stereo not given in full), the activation in assay [1] was 0.763%. For the same molecule, the Potency result in assay [2] and in assay [3] was “inactive” throughout.

With `CCN(CC)C(=O)c1ccc(Nc2nc(OCC3CCCCC3)c3[nH]cnc3n2)cc1`, in assay [1], the activation is 8.04%. In addition, the Potency entry in assay [2] and in assay [3] was “inactive” throughout.

Regarding `CN(C)CC#CCCC(=O)C(O)(c1ccccc1)C1CCC1` (stereo not given), the activation in assay [1] was 8.33%. For the same molecule, the Potency entry in assay [2] and in assay [3] was “inactive” in each case.

For the molecule `CC(=O)OC1C(O)C2C(C)C3=CC(=O)OC3(O)CC2C2(C)CCCC(C)(CO)C12` (stereo not given), in assay [1], the activation is 9.16%. For the same molecule, the Potency entry in assay [2] and in assay [3] was “inactive” in each case.

In the case of `COC1C(=O)CCC2(CO2)C1(O)C1(C)OC1CC=C(C)C` (stereo not given), the activation in assay [1] is -9.82%. In addition, the Potency entry in assay [2] and in assay [3] was “inactive” each time.

In the case of `C/C=C(\C)C(=O)OC[C@H]1O[C@@H](O[C@H]2[C@@H](O[C@H]3O[C@H](CO)[C@@H](O)[C@H](O)[C@H]3O[C@@H]3O[C@H](CO)[C@@H](O)[C@H](O)[C@H]3O)O[C@H](COC(=O)/C(C)=C/C)[C@@H](O)[C@@H]2O)[C@H](O)[C@@H](O)[C@@H]1O`, the activation in assay [1] was -8.4%. In addition, the Potency result in assay [2] and in assay [3] was “inactive” each time.

As to `CC(=O)OC1C(=O)C2C3OCC4=C3[C@@](C)(CC[C@@H]4O)CC[C@]2(C)[C@H]1C(C)C` (stereo not given in full), the activation in assay [1] was -14.5%. For the same molecule, the Potency result in assay [2] and in assay [3] was “inactive” each time.

As for `N#C/C(=C1\Nc2ccccc2S1)c1ccnc(NCCc2cccnc2)n1`, the Potency in assay [1] is 19 µM (active). Moreover, the Potency result in assay [2] and in assay [3] was “inactive” each time.

Consider `CC(C)c1noc(C2CCN(c3ncnc(Nc4ccc(S(C)(=O)=O)cc4F)c3[N+](=O)[O-])CC2)n1`, for which the activation in assay [1] is 21%. For the same molecule, the Potency result in assay [2] and in assay [3] was “inactive” each time.

Consider `CC1=C2C(O)C(=O)OC(c3ccoc3)C2(C)CCC1O` (stereo not given), for which the activation in assay [1] was -16%. For the same molecule, the Potency result in assay [2] and in assay [3] was “inactive” in each case.

For the molecule `C[C@H]1CC[C@@]2(OC1)O[C@H]1CC3C4CC[C@H]5C[C@@H](O)CC[C@]5(C)C4CC(=O)[C@]3(C)[C@H]1[C@@H]2C` (stereo not given in full), the activation in assay [1] was 25.9%. Besides, the Potency result in assay [2] and in assay [3] was “inactive” throughout.

Take `CCC(C)C1NC(=O)C2CCCN2C(=O)C(CC(O)CO)OC(=O)CCNC(=O)C(C)N(C)C(=O)C(C(C)C)N(C)C1=O` (stereo not given) (cyclo([X10]PI[NMeV][NMeA][βAla]); configuration not given here): in assay [1], the activation is -16%. Moreover, the Potency result in assay [2] and in assay [3] was “inactive” each time.

Take `CC12CCC(OC3OC(CO)C(O)C(O)C3OC3OC(CO)C(O)C(O)C3O)CC1CCC1C2CCC2(C)/C(=C3/COC(=O)C3)CCC12O` (stereo not given): in assay [1], the activation is -0.763%. Besides, the Potency entry in assay [2] and in assay [3] was “inactive” each time.

Take `C=CC1(C)C=C2C(O)CC3C(C)(C(=O)O)CCCC3(C)C2CC1` (stereo not given): in assay [1], the activation was 8.04%. Besides, the Potency entry in assay [2] and in assay [3] was “inactive” in each case.

In the case of `CC(C)(C)c1ccc(-c2nc3ccccc3[nH]2)cc1`, the activation in assay [1] was -14.3%. In addition, the Potency entry in assay [2] was “inactive”. Further, the Potency in assay [3] was 8.91 µM (active).

Take `CCOc1nc(NC(=O)Cc2cc(OC)ccc2OC)cc(N)c1C#N`: the activation in assay [1] is 15%. The Potency result in assay [2] and in assay [3] was “inactive” in each case.

Consider `C[C@@H]1O[C@@H](OC[C@H]2O[C@@H](OCc3ccccc3)[C@H](O)[C@@H](O)[C@@H]2O)[C@H](O)[C@H](O)[C@H]1O`, for which the activation in assay [1] is 15.3%. The Potency entry in assay [2] and in assay [3] was “inactive” throughout.

The values are drawn from PubChem BioAssay (NCATS).
